Assay outcomes as filed in PubChem.
Compounds with a hit are over-represented: about 12% of the library has one in this group of screens.
Sm TGR block = inhibitors of Schistosoma mansoni thioredoxin glutathione reductase | 3% of 360,000 active | AID 485364 | purified TGR, DTNB reduction, TNB absorbance 405 nm | Potency, µM (titrated, usually from 114 µM), for inactives: at the top dose activity change, negative = inhibition, usual class: inhibitors; active = well fitted inhibition curve with a large enough effect; inconclusive = small, poorly fitted or top-dose-only effect; inactive = no such curve, though single readings can be large or run the other way; note: potency is the fitted concentration of half-maximal effect; % is set by controls: 0 for no effect and ±100 for the full control effect; nearly all actives have a fitted effect of over 60% in size
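Kinetic colorimetric format: TGR-catalysed, NADPH-driven DTNB reduction monitored via TNB absorbance. Enzyme dispensed at 20 nM; compound exposure 15 min at room temperature before reaction start.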
Shiga inhibitor = inhibitors of Shiga toxin in Vero cells. Vero cells, Shiga toxin protein synthesis inhibition reporter. inhibition, % at 38.7 µM. 9.2% of 290,000 active. AID 2315; in the data active = inhibition mostly above about 28%, no sharp cut-off; inactive = mostly below about 43%; note: 0% is about no effect
Cycloheximide cs = affects cycloheximide protein synthesis inhibition readout, counter-screen. cell reporter, cycloheximide protein synthesis inhibition counterscreen. max response, %. 12% of 300,000 active; in the data active = max response mostly above about 13%, no sharp cut-off; inactive = mostly below about 14%; note: read at 38.3 µM for the half of the compounds with a filed dose; 0% is about no effect
FMDV inh = blocks foot and mouth disease virus; FMDV antiviral cell-based qHTS; AID 1159524; Potency, µM (series often up to 57.9 µM), for inactives: at the top dose activity change, negative = inhibition, usual class: inhibitors; 1.2% of 410,000 active; calls by dose curve; tested in HEK293T cells; note: read-out not given here; potency is the fitted concentration of half-maximal effect; % is set by controls: 0 for no effect and ±100 for the full control effect; nearly all actives have a fitted effect of over 45% in size
* = called active by the depositor; ? = inconclusive; . = no result shown; + = active, no number; [ ] = dose if it differs, or a comment.

SMILES | Sm TGR block | Shiga inhibitor | Cycloheximide cs | FMDV inh
COc1cc(/C=N/NC(=O)c2cccc([N+](=O)[O-])c2)cc(OC)c1O | -12% | 26 | -2 | 6%
C/C(=N\NC(=O)c1nn(C)c(C)c1Br)c1cccc(NC(=O)c2ccoc2C)c1 | -2% | 24* | 46* | 26%
COc1ccc(NC(=O)c2cc(-c3ccccc3Cl)on2)cc1OC | 1% | 33 | 1 | 15%
O=C(Nc1ccccc1)c1ccc(NCC2CCCO2)c([N+](=O)[O-])c1 (configuration not stated) | -7% | 100* | 68* | 20%
CCOC(=O)CSc1nc2sc3c(c2c(=O)n1Cc1ccccc1)CC(C)CC3 (configuration not stated) | 0% | . | . | -11%
Oc1ccccc1/C=N/Nc1nc2ccccc2o1 | -1% | 97* | 62* | 5%
Cc1ccc(-n2ncc3c(NC4CCCC4)ncnc32)cc1 | 0% | . | . | -82%
COc1cccc(CNc2nc3nc(C)cc(C)n3n2)c1 | 8% | 66 | 11* | 40%
COCCn1c(=S)[nH]c2cc(C(=O)N3CCc4ccccc43)ccc2c1=O | -12% | -7 | 9 | 7.9µM*
CC(C)CC(NC(N)=O)C(=O)NCc1ccccc1Cl (configuration not stated) | 5% | 36 | 35* | 18%
CC(=O)c1ccc2noc(-c3cccc(C)c3)c2c1 | 18µM* | 44 | 30 | -4%
CN(C)c1ccc(/C=N/NC(=O)CNC(=O)/C=C/c2ccco2)cc1 | ? | 31 | 3 | 25%
CC1(C)C(c2ccccc2)=NC(c2ccccc2)N1O (configuration not stated) | 0% | -5 | 6 | 11%
CC1CCN(C(=S)SCc2nc(N)nc(Nc3ccccc3)n2)CC1 | -14% | 35* | 25* | 28%
O=[N+]([O-])c1ccc(Oc2cccnc2)c([N+](=O)[O-])c1 | . | . | . | 32µM*
O=C1NNC(c2ccccc2)=N/C1=C\c1ccco1 | 20µM* | -5 | -4 | -19%
Cc1cc(C)c(C(=O)Cn2nc(C)c([N+](=O)[O-])c2C)cc1C | 1% | -7 | -2 | -16%
CCCC(=O)Nc1ccc2oc(-c3cccnc3)nc2c1 | 5% | 54* | 25* | 46%
Cc1cccc(C)c1NC(=O)CCCCCC1NC(=O)NC1C (configuration not stated) | 25µM* | 1 | -5 | 12%
Cc1ccc(SCCNC(=O)CN(c2cccc(C)c2C)S(C)(=O)=O)cc1 | -8% | . | . | ?
Cc1ccc2oc(=O)c3cc(C(=O)Nc4cccc(C#N)c4)sc3c2c1 | 2% | . | . | 0%
CP(=O)(Nc1ccc(Cl)cc1)c1nc2c(s1)CCCC2 (configuration not stated) | 22µM* | 1 | 8 | -21%
O=c1c2c(nc3cc(-c4ccccc4)[nH]n13)CCC2 | 18% | 95* | 58* | -20%
O=C(Nc1nnc(N2CCCCCC2)s1)Nc1ccccc1C(F)(F)F | 1% | . | . | 28%
COc1ccc(C(=O)O/N=C2\CCS(=O)(=O)c3sccc32)cc1 | 0% | 19 | 16 | 63%
SMILES | Sm TGR block | Shiga inhibitor | Cycloheximide cs | FMDV inh
COc1cccc(C(=O)Nc2ccc(N(C)C)cc2)c1OC | ? | 124* | 39* | 16%
COc1ccc(C(=O)Nc2ccc(N3CCN(Cc4ccccc4)CC3)cc2)cc1 | . | -25 | -1 | -27%
CN1CCC(=O)N([C@H](CSc2ccccc2)c2ccccc2)CC1 | ? | 58 | 18* | 33%
Cc1ccc(-c2nc3cc(NC(=O)C(C)C)ccc3o2)cc1C | -8% | 95* | 83* | -67%
Cn1c(-c2ccc(C=O)s2)nc2ccccc21 | 2% | 71 | 23* | 21%
CC(CNC(=O)c1cc(-c2ccccc2)n[nH]1)c1ccccc1 (configuration not stated) | -5% | . | . | 19%
CCOC(=O)N1CCC(Nc2ncnc3c2cnn3-c2ccc(Cl)cc2)CC1 | 6% | 120* | 54* | 28%
CCCOc1ccc(Oc2nc(NCC(C)C)nc(N(C)C)n2)nn1 | 0% | . | . | -15%
COc1ccc(N2C(=O)CC(Sc3nccc(C)n3)C2=O)cc1 (configuration not stated) | -25%[11.4 µM] | -14 | 0 | -12%
Cc1ccc(-c2nc(SCC(=O)Nc3cc(S(=O)(=O)N4CCCCC4)ccc3Cl)n[nH]2)cc1 | 5% | 3 | 17* | -25%
Cc1nnc(SCC(=O)Nc2cccc(S(=O)(=O)N3CCCCC3)c2)s1 | 0% | . | . | -8%
CC[C@@]1([C@@H]2O[C@@H]([C@H]3O[C@@](O)(CO)[C@H](C)C[C@@H]3C)C[C@@H]2C)CC[C@H]([C@]2(C)CC[C@]3(C[C@H](O)[C@@H](C)[C@@H]([C@@H](C)[C@@H](OC)[C@H](C)C(=O)O)O3)O2)O1 (stereo in doubt) | . | . | . | -18%
O=C(O)Cc1ccc(N=Cc2c(O)ccc3ccccc23)cc1 | -26% | 9 | -1 | -27%
CCCCn1cc(S(=O)(=O)c2ccc(CC)cc2)c(=O)c2cc(F)c(N3CCOCC3)cc21 | -8% | . | . | 12%
CCOC(=O)c1c(C)[nH]c(C(=O)NCc2ccco2)c1C | 2% | 53* | 43* | .
COC(=O)c1ccc(COC(=O)c2ccccc2OC)cc1 | -1% | 97* | 67* | 63%
CCCn1c(N)c(C(c2ccc(C(=O)OC)cc2)N2CCN(c3ccccc3)CC2)c(=O)[nH]c1=O (configuration not stated) | ? | 10 | 6 | -5%
COc1cccc(-n2nnc(-c3nc(-c4ccccc4F)no3)c2C)c1 | 4% | . | . | -18%
O=P(Nc1c(Cl)cccc1Cl)(c1ccccc1)c1nc2c(s1)CCCC2 (configuration not stated) | -15% | -15 | -3 | 38%
N#CCn1c(CCl)nc2ccccc2c1=O | 28µM* | -24 | -3 | 7.9µM*
CN(C(=O)CC(=O)Nc1ccc2nc3n(c(=O)c2c1)CCCCC3)c1ccccc1F | 1% | . | . | -1%
CC(C)(C)N=C1NN=C(c2cc3ccccc3o2)CS1 | -1% | 86* | 30* | -41%
CCOC(=O)C1CCC(CN(Cc2c(Cl)cccc2Cl)S(=O)(=O)c2ccc(Cl)cc2)CC1 (configuration not stated) | -8% | . | . | -13%
O=C(Nc1nc(-c2cc(F)ccc2F)cs1)C1=NN(c2ccccc2)C(=O)CC1 | -6% | -20 | 4 | -31%
CC(=O)Cc1nsc(NC(=O)c2ccc(-c3cccc(Cl)c3)o2)n1 | ? | 32 | -3 | 18%
SMILES | Sm TGR block | Shiga inhibitor | Cycloheximide cs | FMDV inh
COc1ccc(OC)c(NC(=O)Nc2ccc3c(c2)OCO3)c1 | -6% | 56* | 15* | 13%
O=[N+]([O-])c1ccc(NN=Cc2cccc(O)c2)nc1 | . | . | . | 32%
COc1ccc(NC(=O)c2cc3c([nH]c2=O)CC(c2ccccc2)CC3=O)cc1 (configuration not stated) | 2% | . | . | 7%
CCC(C)c1ccccc1NC(=O)c1cc2cccc([N+](=O)[O-])c2[nH]1 (configuration not stated) | 0% | 32 | 39* | ?
O=C(NCc1ccco1)Nc1ccccc1Cl | 0% | 74* | 18* | 37%
COc1cccc(-c2nnn(C/C(N)=N/O)n2)c1 | 7% | -6 | 37* | 42%
CC(C)C(NS(C)(=O)=O)c1nnc2n1CCN(Cc1ccc(Cl)cc1)CC2 (configuration not stated) | . | . | . | -10%
CCCC(=O)NC(Oc1ccc(OC)cc1)C(Cl)(Cl)Cl (configuration not stated) | . | 19 | -4 | -20%
